Inconclusive results are not listed. Entries that show only a call come without a potency. Active and inactive are the calls of the source. The call rests on the fitted dose curve; in most records, active means well fitted inhibition curve with a large enough effect; inconclusive means small, poorly fitted or top-dose-only effect; inactive means no such curve, though single readings can be large or run the other way.
Potency means the concentration at half of the fitted maximal effect.

The nature of this test: qHTS for Inhibitors of the Aldehyde Dehydrogenase Family (ALDH1A2, ALDH1A3, ALDH2, ALDH3A1) (AID 2061307). Further: nearly all actives have a fitted effect of over 50% in size. On potency: test system not described further here. The conditions noted are these: ALDH inhibition qHTS; series mostly up to 50.3 µM. For orientation: In qHTS, concentration-response curves come from the screen itself.
For the compound `CCOC(=O)N1CCN(Cc2nc3cc(NC(=O)CC(C)C)ccc3n2C(C)C)CC1`, the Potency result was “inactive”.

Take `COc1ccc(C(=O)c2c(C)n(CC(=O)O)c3cc(OC)ccc23)cc1`: the Potency result was “inactive”.

Consider `COc1ccccc1-c1noc(CNc2cccc(C#N)c2)n1`, for which the Potency result is “inactive”.

On to `COc1cccc(-c2nc(CNc3cccc(C(C)=O)c3)cs2)c1`, for which the Potency is 10 µM (active).

For `O=C1C=CC(=O)N1c1ccc(N2CCOCC2)cc1`, the Potency is 1.13 µM (active).

For `CCCCn1cnc2cc(NCc3ccc(OCC)cc3)ccc21`, the Potency is 5.04 µM (active).

In the case of `COc1ccc(NC(=O)c2ccc(N3CCOCC3)nc2)cc1`, the Potency entry was “inactive”.

For `CC(C)(C)NC(=O)c1ccc(NC(=O)c2cn(-c3ccccc3)nc2-c2cccnc2)cc1`, the Potency result was “inactive”.

For `Cc1ccc(NC(=O)c2nc3nc(C)cc(C)n3n2)c(F)c1`, the Potency entry is “inactive”.

For the compound `Cc1ccc2nc(Nc3ccc(C(=O)O)cc3)[nH]c2c1`, the Potency is 12 µM (active).

Regarding `COC(=O)CNCc1c(O)ccc2ccccc12`, the Potency was 6.34 µM (active).

On to `O=C(NCc1ccccc1Cl)c1csc(N2CCN(c3ccc(F)cc3)CC2)n1`, for which the Potency was 2.51 µM (active).

Turning to `Cc1cn(-c2cc(NC(=O)c3ccc(C)c(N)c3)cc(C(F)(F)F)c2)cn1`, the Potency entry is “inactive”.

For the compound `Cc1ccc(CNC(=O)c2cc(=O)c3cc(C)ccc3o2)cc1`, the Potency entry was “inactive”.

For the compound `O=C(Nc1nc2ccccc2c(=O)s1)c1ccc(F)cc1Cl`, the Potency entry was “inactive”.

For `COc1cc(NC(=S)N=Nc2c(O)[nH]c3ccccc23)cc(OC)c1OC`, the Potency entry is “inactive”.

For the compound `COc1cc(O)c(C(CC(=O)N2CC(C)CC(C)C2)c2ccc(S(=O)(=O)N(C)C)cc2)c(OC)c1` (stereo not drawn), the Potency result was “inactive”.

As for `CC(Sc1nc2nn(C3COC3)cc2c(=O)n1-c1ccccc1)c1ccccc1` (stereo not drawn), the Potency entry is “inactive”.

Values taken from PubChem BioAssay (NCATS).
